Experimental data as given in the supplement of paper PMC13392028.
Whole data set: some 4,100 sequences, median “RBNS R-value (6-mer enrichment in protein-bound RNA vs input library)” near 0.96, cut for the highest 2% near 2.4. Many of the other results were omitted from the sample, so the highest values are more common in it than they were.

Test system: PyIESI-1 RRM domain (Plasmodium yoelii PY17X_0911200 aa 795-956, GST fusion)
Assay: RBNS R-value (6-mer enrichment in protein-bound RNA vs input library) (ratio); higher = stronger binding preference; the methods of the paper give 50 / 100 / 500 nM protein instead
Protocol: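 RNA Bind-n-Seq: recombinant GST-tagged IESI-1 RRM domain was incubated at room temperature with a random 40-nt in vitro transcribed RNA library at 250, 500 or 1000 nM protein. Bound RNA was pulled down on glutathione beads and sequenced. R-value is the enrichment of each 6-mer in the bound RNA relative to the input library. Each 6-mer sits inside the random 40-mer context, not as an isolated oligo. Values are replicate 1 only.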

Sequence	RBNS R-value (protein concentration: 250 nM)	RBNS R-value (protein concentration: 500 nM)	RBNS R-value (protein concentration: 1000 nM)
UGAUAA	4.34	4.21	4.69
AAUUAG	0.641	0.657	0.639
CGGAUG	1.22	1.18	1.18
CUGAUA	3.66	3.59	3.88
UAUUAC	0.487	0.514	0.489
UCGAUG	2.22	2.24	2.37
CGAUGU	2.03	2.04	2.13
GAUUGG	2.35	2.26	2.17
GGUGAC	1.01	1.04	0.983
AGUCAG	0.665	0.689	0.664
CUGAAC	1.05	1.06	1.05
CUCGGA	0.971	0.974	0.939
GAUUCC	2.42	2.37	2.49
CUGAUC	2.39	2.38	2.58
UCCAGG	1	1	1
GUCAAC	0.681	0.708	0.688
CAUGUG	1.02	1.04	1.03
UUGAUC	2.63	2.7	2.9
AGGAUG	1.22	1.18	1.18
UAUGUC	0.642	0.672	0.661
ACGAUC	0.998	1	1.05
UGAUUU	7.9	7.06	7.22
CUGAUG	6.48	5.8	5.87
UUCGAU	1.93	1.95	2.08
CCUGAC	1.32	1.33	1.34

Sequence	RBNS R-value (protein concentration: 250 nM)	RBNS R-value (protein concentration: 500 nM)	RBNS R-value (protein concentration: 1000 nM)
UGAUAU	3.72	3.77	4.19
ACUGAG	1.18	1.19	1.13
AGAUGU	1.45	1.47	1.54
CAUUCG	1.01	1.05	1.07
UCAUUU	0.748	0.785	0.825
UUGACC	1.42	1.42	1.47
CUGAAU	1.09	1.11	1.07
AUCUAA	0.647	0.67	0.637
UUGAAG	1.08	1.11	1.08
AACUUC	0.893	0.92	0.901
GAUUCU	2.89	2.77	2.85
CUGACA	1.26	1.25	1.26
CGACAG	1.01	0.998	0.998
UGAUGC	6.04	5.5	5.71
UUGAGA	1.31	1.32	1.31
GGGAUG	1.3	1.28	1.27
CAUGGC	1.06	1.08	1.1
CGAUGC	2.07	2.1	2.31
GGUAGU	0.858	0.895	0.812
CGUGCU	0.967	0.973	0.954
UUCUGC	1.19	1.21	1.22
GUGAAA	0.997	0.961	0.925
AUGCAG	1.15	1.16	1.18
AGGCUU	0.943	0.943	0.919
CAUGCC	0.921	0.929	0.99
